Compounds with a hit are over-represented: about 2.9% of the library has one in this group of screens.
ADAM17 inh: inhibits human ADAM17 | P78536 | recombinant ADAM17, EDANS/DABCYL FRET peptide cleavage | inhibition, % at 6.95 µM | 370,000 tested, 0.83% active | AID 720648;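 active = inhibition above the mean of compounds lying between control limits plus 3 SD, set per campaign, cut at about 8.5% in these data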;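 note: 0% = DMSO-only wells as the low control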
PLC-gamma1 inh: PLC-gamma1 (human) inhibition, primary screen. P19174. purified PLC-gamma1, fluorogenic substrate, fluorescence. inhibition, % at 12.2 µM. 370,000 tested, 0.84% active; in the data active = inhibition above about 9.5%
proKLK7 act: activates the human kallikrein-7 zymogen. P49862. purified proKLK7, EDANS-DABCYL substrate fluorescence; 100% is mature enzyme control, 0% vehicle. activation, % at 7 µM. 370,000 tested, 0.9% active;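 active = activation above the mean of all tested compounds plus 3 SD, computed per campaign excluding outliers beyond control limits, cut at about 13% in these data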
PLC-beta3 inh: inhibitors of human phospholipase C beta3 | 370,000 tested, 0.18% active | inhibition, % at 12.2 µM | Purified PLC-beta3, fluorogenic substrate, fluorescence | AID 720704;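 note: 0% = median of compound wells on plate and 100% = full blocker control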
Target sequence (Q01970 whole entry, looked up): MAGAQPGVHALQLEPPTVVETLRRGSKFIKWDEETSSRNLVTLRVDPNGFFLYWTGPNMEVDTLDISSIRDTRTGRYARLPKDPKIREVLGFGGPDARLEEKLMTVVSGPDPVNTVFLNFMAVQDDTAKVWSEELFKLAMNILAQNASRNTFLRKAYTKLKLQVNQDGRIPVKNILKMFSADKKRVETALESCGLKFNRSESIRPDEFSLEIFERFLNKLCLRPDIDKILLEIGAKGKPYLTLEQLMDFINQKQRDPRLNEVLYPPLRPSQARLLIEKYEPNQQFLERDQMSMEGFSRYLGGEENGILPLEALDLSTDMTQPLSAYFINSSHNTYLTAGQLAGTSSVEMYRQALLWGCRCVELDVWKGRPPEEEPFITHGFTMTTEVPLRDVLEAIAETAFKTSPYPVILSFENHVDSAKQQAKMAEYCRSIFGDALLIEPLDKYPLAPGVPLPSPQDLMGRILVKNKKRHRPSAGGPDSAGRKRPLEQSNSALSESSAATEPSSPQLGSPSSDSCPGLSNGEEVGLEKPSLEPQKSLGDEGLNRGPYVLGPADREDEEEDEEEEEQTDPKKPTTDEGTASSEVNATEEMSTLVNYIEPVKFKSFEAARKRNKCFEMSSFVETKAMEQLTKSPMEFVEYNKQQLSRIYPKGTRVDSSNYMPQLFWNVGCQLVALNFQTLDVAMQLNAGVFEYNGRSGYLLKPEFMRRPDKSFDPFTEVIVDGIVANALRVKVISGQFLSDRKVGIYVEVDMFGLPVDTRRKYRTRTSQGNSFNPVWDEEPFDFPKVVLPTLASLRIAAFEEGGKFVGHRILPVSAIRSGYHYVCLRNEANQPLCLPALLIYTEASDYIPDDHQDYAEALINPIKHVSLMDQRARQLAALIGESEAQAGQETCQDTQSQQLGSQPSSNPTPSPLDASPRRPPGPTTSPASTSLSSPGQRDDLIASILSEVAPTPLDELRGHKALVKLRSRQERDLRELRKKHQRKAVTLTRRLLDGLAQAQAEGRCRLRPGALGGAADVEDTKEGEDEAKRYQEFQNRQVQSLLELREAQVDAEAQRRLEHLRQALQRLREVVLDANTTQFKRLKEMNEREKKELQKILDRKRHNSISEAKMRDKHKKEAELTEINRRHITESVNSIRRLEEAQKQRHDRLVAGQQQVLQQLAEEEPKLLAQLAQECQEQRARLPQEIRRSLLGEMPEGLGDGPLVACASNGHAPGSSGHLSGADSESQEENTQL
ADAM10 inh: inhibits human ADAM10 | 370,000 tested, 0.62% active | recombinant ADAM10, EDANS/DABCYL FRET peptide cleavage, 3 h | inhibition, % at 7 µM | AID 720582;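 active = inhibition above a per-campaign cutoff equal to the mean of compounds falling between control-based bounds plus 3 SD, cut at about 20% in these data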;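 note: 0% = DMSO wells while the 100% control is not disclosed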
ADAM10 counter: inhibits human ADAM10 in ADAM17 exosite counter-screen; inhibition, % at 6.95 µM; shares compounds with ADAM17 inh; recombinant ADAM10, EDANS/DABCYL FRET peptide cleavage, 3 h; 2,900 tested, 47% active;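 active = mean inhibition over the triplicate runs exceeds the activity threshold set in the earlier primary screen, cut at about 20% in these data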;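 note: 0% = DMSO wells and 100% = marimastat wells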
ADAM17 confirm: human ADAM17 inhibition, confirmation; shares compounds with ADAM17 inh; recombinant ADAM17, EDANS/DABCYL QFRET peptide cleavage; inhibition, % at 6.95 µM; 2,900 tested, 65% active; AID 743257;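 active = mean inhibition across replicates above the hit cutoff set in the primary screen, cut at about 8.5% in these data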;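 note: 0% = DMSO wells and 100% = marimastat wells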
PLCgamma1 ctr: inhibits human PLC-gamma1 in PLC-beta3 counter-screen | 3,300 tested, 3.1% active | inhibition, % at 12.3 µM | shares compounds with PLC-gamma1 inh | purified PLC-gamma1, fluorogenic substrate, fluorescence | AID 743258; in the data active = inhibition above about 9.5%
PLCb3 confirm: human PLC-beta3 inhibition, confirmation | AID 743261 | 3,300 tested, 1% active | inhibition, % at 12.3 µM | shares compounds with PLC-gamma1 inh | purified PLC-beta3, fluorogenic substrate fluorescence
* = called active by the depositor; i = inactive; . = not tested or not shown. Cut-off read from the data, not from the text of the source, unless noted: active = inhibition above about 11%; inactive = the rest.

SMILES | ADAM17 inh | PLC-gamma1 inh | proKLK7 act | PLC-beta3 inh | ADAM10 inh | ADAM10 counter | ADAM17 confirm | others
O=C(NCCS(=O)(=O)N1CCN(c2ccccc2F)CC1)c1cccc(Br)c1 | -3 | 1 | 0 | -6 | 0 | . | .
CS(=O)(=O)N[C@@H]1C[C@@H]2O[C@@H](CO)CC[C@@H]2O[C@@H]1CCc1ccc(-c2ccccc2F)cc1 | 3 | 2 | 0 | -2 | 5 | . | .
CC(C)(C)OC(=O)C[C@H]1C/C=C\C[C@H](CC(=O)N[C@H](CO)Cc2ccccc2)C(=O)N[C@@H](Cc2ccccc2)COC1=O | 12* | 14* | 0 | 13* | 9 | 4 | 4 | PLCgamma1 ctr=1;PLCb3 confirm=2
O=S1(=O)C[C@@H](N2CC[C@@H](O)C2)[C@H](COCc2ccccc2)N1 | 3 | 10* | 1 | 10 | -1 | . | . | PLCgamma1 ctr=-1;PLCb3 confirm=-1
O=C(C[C@H]1C/C=C\CC[C@@H](Cc2ccc(F)cc2)C(=O)O[C@@H](c2ccccc2)CNC1=O)N[C@H](CO)Cc1ccccc1 | 13* | 11* | 0 | 8 | 7 | 17 | 12* | PLCgamma1 ctr=1;PLCb3 confirm=-1
COCC(C)n1c(SCC(=O)NC(=O)NCc2ccccc2)nc2ccccc2c1=O (stereo not drawn) | 10* | 10* | 0 | 8 | 12 | 15 | 7 | PLCgamma1 ctr=-1;PLCb3 confirm=-2
COc1ccc(S(=O)(=O)N2CCOCC2)cc1C(=O)Nc1cccc(C(=O)NC2CC2)c1 | -1 | 0 | 0 | -2 | -11 | . | .
COc1ccccc1S(=O)(=O)N(C)C[C@@H]1OCc2cnnn2CCCC(=O)N([C@@H](C)CO)C[C@@H]1C | 3 | -1 | 1 | 2 | -14 | . | .
COc1cc2c(c(OC)c1OC)-c1ccc(OC)c(=O)cc1C(NC(C)=O)CC2 (stereo not drawn) | 2 | 10* | 1 | 6 | 9 | . | . | PLCgamma1 ctr=-3;PLCb3 confirm=-3
COC(=O)C1=C(C)N(Cc2cccc(C(F)(F)F)c2)C(=NCc2ccccc2C(F)(F)F)NC1c1ccc(Cl)cc1 (stereo not drawn) | 8 | 1 | 0 | 14* | 2 | . | . | PLCgamma1 ctr=-3;PLCb3 confirm=-4
O=C(NC(=S)NNC(=O)c1ccccc1O)c1ccco1 | 5 | 1 | 0 | -6 | 10 | . | .
CS(=O)(=O)N(CC(=O)NCCSc1ccccn1)c1ccc(F)cc1 | 3 | 3 | 0 | 1 | 7 | . | .
CCOc1ccc(CCN2C(=S)N([C@@H](Cc3ccc(O)cc3)CN3CCC[C@@H]3CN3C(=S)NC[C@@H]3Cc3ccccc3)C[C@@H]2CC(C)C)cc1 | 1 | -1 | 0 | 6 | 0 | . | .
Cc1c(Cc2ccccc2)c(=O)oc2c(O)c(O)ccc12 | -31 | -249 | -5 | -299 | -82 | . | .
O=C(NC1CCCCN(Cc2ccc(Cl)cc2)C1=O)c1ccccc1-c1ccc(Cl)c(Cl)c1 (stereo not drawn) | 2 | 2 | 0 | 3 | 4 | . | .
O=C(NC(=S)Nc1ccc(Cc2ccncc2)cc1)c1ccccc1F | 12* | 15* | 0 | -4 | 9 | 2 | 2 | PLCgamma1 ctr=-4;PLCb3 confirm=-4
Oc1ccc(C[C@H]2CNCCN2CCC23CC4CC(CC(C4)C2)C3)cc1 | 11* | 9.8* | 0 | 11* | 14 | 2 | 2 | PLCgamma1 ctr=-6;PLCb3 confirm=-2
O=C(O)CCC(=O)NNC(=O)c1cccc(Cl)c1 | -1 | -2 | -1 | -2 | -3 | . | .
COCCCN1C(=O)[C@H](CC(=O)N2CCN(C(=O)C3CC3)CC2)[C@]2(C(=O)OC)CCCCC=C12 | 0 | 1 | 0 | 1 | 1 | . | .
C[C@H]1[C@H](c2ccccc2)Oc2cccc(N3CCCC3)c2S(=O)(=O)N1Cc1cccc(F)c1 | -3 | -1 | -1 | 0 | -5 | . | .
O=C(NC(Cc1ccccc1)C(=O)N1CCCCC1)c1ccccc1 (stereo not drawn) | 9.3* | 13* | 0 | 6 | 2 | 8 | 5 | PLCgamma1 ctr=-6;PLCb3 confirm=-5
CCOC(=O)COc1ccc(S(=O)(=O)N2CCN(c3ccc(OC)cc3)CC2)cc1 | -5 | 9.5* | 0 | -2 | 3 | . | . | PLCgamma1 ctr=1;PLCb3 confirm=2
Cc1cccc(NC(=O)CCc2ccccc2)c1C | 3 | 12* | 0 | 4 | 4 | . | . | PLCgamma1 ctr=-10;PLCb3 confirm=0
O=C(CSc1ncn[nH]1)Nc1ccc2c(c1)CCC2 | 8.8* | 6 | 0 | 13* | 11 | 10 | 4 | PLCgamma1 ctr=-4;PLCb3 confirm=0
CCOC(=O)N1CCN(C(C(=O)NC2CCCC2)c2cccc(OC)c2OC)CC1 (stereo not drawn) | -1 | 4 | 1 | 2 | 7 | . | .
SMILES | ADAM17 inh | PLC-gamma1 inh | proKLK7 act | PLC-beta3 inh | ADAM10 inh | ADAM10 counter | ADAM17 confirm | others
O=C(NCCC1CCCCN1S(=O)(=O)c1ccccc1)C(=O)Nc1ccc(F)cc1 (stereo not drawn) | 9.7* | 2 | 0 | -8 | -11 | 11 | 8
COc1cccc(NC(=O)c2ccccc2-c2nc(-c3cccc(C)c3)no2)c1 | 9.6* | -2 | 0 | 2 | 25* | 26* | 15*
COc1ccccc1N1CCN(C(=O)c2cc3c(C)nn(-c4ccccc4)c3s2)CC1 | 2 | -1 | 0 | -4 | 0 | . | .
COc1ccc(Cc2nnc(N/N=C/c3ccc(N(C)C)cc3)[nH]c2=O)cc1OC | -5 | 2 | 0 | -11 | -2 | . | .
CN(C)S(=O)(=O)c1ccc(NC(=O)COC(=O)CC2CC3CCC2C3)cc1 (stereo not drawn) | 8.6* | 9.8* | 1 | 3 | 13 | 20* | 14* | PLCgamma1 ctr=-7;PLCb3 confirm=-3
CCOC(=O)c1cnc2ccc(Br)cc2c1NCC(C)O (stereo not drawn) | 10* | 12* | 1 | 5 | 7 | -6 | 1 | PLCgamma1 ctr=-4;PLCb3 confirm=-1
CCCC1CCC2(CC1)CCC2OC(=S)Nc1cccc(Cl)c1 (stereo not drawn) | -5 | 2 | . | -2 | -7 | . | .
O=C(OCc1cnc(Cl)s1)c1cccc(Cl)c1Cl | 9.0* | 8 | -1 | 4 | 7 | 19 | 12*
NC1=NC2(CCC(c3ccccc3)CC2)n2c(nc3ccccc32)N1 (stereo not drawn) | 9.0* | 18* | 0 | 14* | 0 | 12 | 7 | PLCgamma1 ctr=3;PLCb3 confirm=2
CC(NC(=O)c1ccco1)C(=O)N1CCN(c2ccccc2)CC1 (stereo not drawn) | 9.2* | 4 | -1 | 3 | -5 | -8 | 0
COc1cc(Cn2c3ccc(NC(=O)NCc4ccc(F)cc4)cc3c(=O)n2C)ccc1F | -478 | -352 | 3 | -492 | i | . | .
CCNC(=S)N/N=C/c1cn(Cc2ccc(F)cc2)c2ccccc12 | 4 | 2 | -5 | 5 | 8 | . | .
COc1ccc(C(=O)COC(=O)C(CCCCN2C(=O)C3C4C=CC(C4)C3C2=O)N2C(=O)C3C4C=CC(C4)C3C2=O)cc1 (stereo not drawn) | 9.3* | -2 | 1 | -3 | 8 | -3 | 5

Source: PubChem BioAssay (The Scripps Research Institute Molecular Screening Center)
